Among the data in PubChem BioAssay AID651951 (The Scripps Research Institute Molecular Screening Center, 2012) are inhibition values, retold here.

SMILES strings stand for the structures. About 1,100 (46%) of roughly 2,400 compounds were called active.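 Rule for the calls: active = inhibition above the run cutoff, the mean inhibition of all test compounds plus 3 SD (cut at about 49% in these data); inactive = the rest.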 So high a share suggests a set chosen from earlier hits. Not all results are given here.

The target in this experiment is Trace amine-associated receptor 1 (Homo sapiens) (UniProt Q96RJ0). As to the kind of experiment: TAAR1 desensitization by agonist hits, confirmation, counter-screen for TAAR1 agonist project, cell-based, fluorescence, tachyphylaxis (AID 651951).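 Note: beta-PEA stimulus applied at its EC80; loss of beta-PEA calcium signal after compound pretreatment read as receptor desensitization; 0% = DMSO with beta-PEA at EC80 and 100% = DMSO alone without agonist.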 Conditions: CHO RD-HGA16 hTAAR1, Fluo-8 calcium, beta-PEA response inhibition; at 3 µM; active compounds read high.
Trace amine-associated receptor 1 (Homo sapiens), sequence (Q96RJ0 whole entry, looked up): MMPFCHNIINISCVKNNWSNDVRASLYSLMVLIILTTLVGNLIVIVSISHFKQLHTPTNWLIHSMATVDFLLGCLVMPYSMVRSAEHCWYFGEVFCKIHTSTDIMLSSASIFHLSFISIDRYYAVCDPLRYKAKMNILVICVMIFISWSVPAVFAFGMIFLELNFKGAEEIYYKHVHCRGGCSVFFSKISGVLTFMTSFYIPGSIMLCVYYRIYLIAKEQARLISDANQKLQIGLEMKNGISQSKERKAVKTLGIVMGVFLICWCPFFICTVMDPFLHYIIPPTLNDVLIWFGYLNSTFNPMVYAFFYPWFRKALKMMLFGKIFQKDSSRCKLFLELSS
Consider `CC(Cc1ccccc1)NC=O` (centres undefined), for which the inhibition is 78.2% (active).
With `NCC(O)c1ccc(O)cc1` (centres undefined), the inhibition is 53.1% (active).
For the compound `Clc1ccc2nc3c(c(-c4ccccc4)c2c1)CNCC3`, the inhibition was 39.3% (inactive).
The same measure for `CCCCC(=O)N/N=C/c1c(O)n(CC)c(=S)n(CC)c1=O`: 88% (active).
`c1ccc(CCNC2CCCCCC2)cc1`: the inhibition is 91% (active).
For `CCC(=NCCc1ccccc1)c1c(O)n(C2CCCCC2)c(=O)[nH]c1=O`, the inhibition was 55.8% (active).
The same measure for `O=C1NC(=O)N(Cc2ccco2)C(=O)/C1=C\c1ccc(-c2ccc(F)cc2)o1`: 42.5% (inactive).
The same measure for `Cc1cccc(N2C(=O)NC(=O)/C(=C\c3cnn(-c4ccccc4)c3)C2=O)c1`: 54.4% (active).
For the compound `COc1ccc(Br)cc1CNCCc1cccc(Cl)c1`, the inhibition is 40% (inactive).

One may read the inhibition as the share of the control response that was lost under treatment.
